# Laboratory results taken from PubChem BioAssay (NCI).
# About 79,000 compounds went through this panel and 15% of them were active in at least one assay; those are over-represented in the sample as a whole. A number with no mark means an inactive call. Cut-off read from the data, not from the text of the source: active = growth inhibition above about 70%; inactive = the rest.
# Assay: NCI Yeast Anticancer Drug Screen. Data for the sgs1 mgt1 strain (AID 161);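 note: 0% = growth of cultures given vehicle only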
# Conditions: S. cerevisiae sgs1 mgt1 strain, at 5.0 µM (retest, dose inferred, filed as 0.5), hits give high values
# Method in brief: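 Mutant yeast exposed to compound; growth scored against vehicle-only wells.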
row,Structure (SMILES),growth inhibition
1,OC1C2COc3nc4ccccc4n3C(O2)C1O (configuration not stated),-58%
2,CN(C)CC1Cc2ccsc2C1=O (configuration not stated),3%
3,CCCC(O)C[N+](=O)[O-] (configuration not stated),-2%
4,CC1=NC(C)=C(/C(C)=N/NC(=O)c2ccccc2O)C(C)/C1=C(/C)NNC(=O)c1ccccc1O (configuration not stated),-1%
5,O=[N+]([O-])c1cccc(S(=O)(=O)N/N=C/c2cc(I)cc([N+](=O)[O-])c2O)c1,10%
6,CNC(=O)OC(C)CN1c2ccccc2Sc2ccc(Cl)cc21 (configuration not stated),2%
7,O=[N+]([O-])c1ccc(NSc2ccccc2)cc1,5%
8,CCOc1ccc2c(c1)nc1ccccc1[n+]2CC,2%
9,O=C1C=CC(=O)c2c(O)c(N3CCN(CCO)CC3)c(Cl)c(O)c21,48%
10,O=C1CSC(c2cccc([N+](=O)[O-])c2)N1c1ccc(-c2ccc(-n3c(-c4ccccc4)nc4ccccc4c3=O)cc2)cc1 (configuration not stated),2%
11,CCC(=O)c1ccc2ccc3ccccc3c2c1,4%
12,N#CSCc1c(Cl)cccc1Cl,18%
13,O=[N+]([O-])/C(C(Cl)=C(Cl)Cl)=C(/Sc1ccccc1)N1CCOCC1,-4%
14,COc1c2occc2c(OC)c2c(C)c(C(=O)OCCN3CCOCC3)oc12,-4%
15,COc1cnn(-c2ccccc2)c(=O)c1SCc1ccc(Cl)c(Cl)c1,1%
16,COc1ccc(/C=C/c2c[n+]([O-])ccc2[N+](=O)[O-])cc1,37%
17,CS(=O)(=O)OCCCN(CCCOS(C)(=O)=O)c1ccc(C=Nc2ccc(-c3csc(COc4ccc(Br)cc4Br)n3)cc2)cc1,13%
